Pol kappa inh-1: DNA polymerase kappa (human) inhibition | Q9UBT6 | purified Pol kappa, fluorescent DNA synthesis assay, 10 min | Potency, µM (highest dose often 107 µM), inactives show at the top dose activity, negative = inhibition, actives largely listed as inhibitors | 400,000 compounds, 0.53% hits | AID 588579; further: potency means the concentration at half of the fitted maximal effect; on the % scale 0 is the no-effect control and ±100 the full control effect
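Activity was followed as the change in fluorescence between reads at 0 and 10 min after starting the reaction with 50 nM substrate. Beforehand, 10 nM polymerase had been preincubated with compound for 15 min at room temperature.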
Pol eta inh-1: blocks human DNA polymerase eta activity; Q9Y253; recombinant Pol eta, fluorescent DNA replication assay; Potency, µM (titrated, usually from 114 µM), for inactives: at the highest dose activity change, negative = inhibition, hits mostly inhibitors; 390,000 compounds, 1.2% hits; AID 588591; further: potency means the concentration at half of the fitted maximal effect; on the % scale 0 is the no-effect control and ±100 the full control effect
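Fluorescent replication assay: 50 nM final substrate added after a 15 min room-temperature compound preincubation with 10 nM enzyme. Signal taken at 0 min and again at 10 min.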
POLB inh: DNA polymerase beta (human) inhibition; P06746; Pol beta primer extension/strand displacement, fluorescence kinetic; Potency, µM (titrated, usually from 114 µM), inactives show at the highest dose activity change, negative = inhibition, most hits filed as inhibitors; 340,000 compounds, 1.3% hits; further: potency means the concentration at half of the fitted maximal effect; on the % scale 0 is the no-effect control and ±100 the full control effect
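Homogeneous kinetic assay of primer extension and strand displacement by 10 nM Pol beta, preincubated 15 min at room temperature with compound before 50 nM substrate (final) was added. Read at 0 and 10 min; four-parameter Hill fit.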
POLI inh: inhibitors of human DNA polymerase iota. AID 588590. Q9UNA4. 390,000 compounds, 1% hits. Pol iota fluorescent replication assay, 10 min. Potency, µM (top dose mostly 115 µM), inactives show top-dose activity, negative = inhibition, usual class: inhibitors; further: potency means the concentration at half of the fitted maximal effect
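Pol iota at 10 nM preincubated 15 min with compounds at room temperature; reaction started with fluorescent substrate, 50 nM final. Fluorescence read kinetically at 0 and 10 min; buffer-only wells as negative control.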
FEN1 inhibitor: blocks human flap endonuclease 1; AID 588795; Potency, µM (series often up to 114 µM), inactives show at the top dose activity change, negative = inhibition, most hits filed as inhibitors; P39748; 390,000 compounds, 0.35% hits; Recombinant FEN1 flap cleavage, fluorescence, 15 min; further: potency means the concentration at half of the fitted maximal effect; on the % scale 0 is the no-effect control and ±100 the full control effect; nearly all actives have a fitted effect of over 65% in size
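Recombinant FEN1 (10 nM) was preincubated with pin-transferred compounds for 15 min at room temperature, then flap DNA substrate (50 nM final) was added. Plates were read at 0 and 15 min, and normalized concentration–response data were fitted to a four-parameter Hill equation.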
WRN helicase inh: inhibitors of human WRN helicase. Q14191. WRN helicase unwinding, fluorescent forked duplex, kinetic. Potency, µM (highest dose often 114 µM), without a hit: at the top dose activity change, negative = inhibition, hits mostly inhibitors. 360,000 compounds, 0.46% hits; further: potency means the concentration at half of the fitted maximal effect; on the % scale 0 is the no-effect control and ±100 the full control effect; nearly all actives have a fitted effect of over 55% in size
Target sequence (Q14191 whole entry, looked up): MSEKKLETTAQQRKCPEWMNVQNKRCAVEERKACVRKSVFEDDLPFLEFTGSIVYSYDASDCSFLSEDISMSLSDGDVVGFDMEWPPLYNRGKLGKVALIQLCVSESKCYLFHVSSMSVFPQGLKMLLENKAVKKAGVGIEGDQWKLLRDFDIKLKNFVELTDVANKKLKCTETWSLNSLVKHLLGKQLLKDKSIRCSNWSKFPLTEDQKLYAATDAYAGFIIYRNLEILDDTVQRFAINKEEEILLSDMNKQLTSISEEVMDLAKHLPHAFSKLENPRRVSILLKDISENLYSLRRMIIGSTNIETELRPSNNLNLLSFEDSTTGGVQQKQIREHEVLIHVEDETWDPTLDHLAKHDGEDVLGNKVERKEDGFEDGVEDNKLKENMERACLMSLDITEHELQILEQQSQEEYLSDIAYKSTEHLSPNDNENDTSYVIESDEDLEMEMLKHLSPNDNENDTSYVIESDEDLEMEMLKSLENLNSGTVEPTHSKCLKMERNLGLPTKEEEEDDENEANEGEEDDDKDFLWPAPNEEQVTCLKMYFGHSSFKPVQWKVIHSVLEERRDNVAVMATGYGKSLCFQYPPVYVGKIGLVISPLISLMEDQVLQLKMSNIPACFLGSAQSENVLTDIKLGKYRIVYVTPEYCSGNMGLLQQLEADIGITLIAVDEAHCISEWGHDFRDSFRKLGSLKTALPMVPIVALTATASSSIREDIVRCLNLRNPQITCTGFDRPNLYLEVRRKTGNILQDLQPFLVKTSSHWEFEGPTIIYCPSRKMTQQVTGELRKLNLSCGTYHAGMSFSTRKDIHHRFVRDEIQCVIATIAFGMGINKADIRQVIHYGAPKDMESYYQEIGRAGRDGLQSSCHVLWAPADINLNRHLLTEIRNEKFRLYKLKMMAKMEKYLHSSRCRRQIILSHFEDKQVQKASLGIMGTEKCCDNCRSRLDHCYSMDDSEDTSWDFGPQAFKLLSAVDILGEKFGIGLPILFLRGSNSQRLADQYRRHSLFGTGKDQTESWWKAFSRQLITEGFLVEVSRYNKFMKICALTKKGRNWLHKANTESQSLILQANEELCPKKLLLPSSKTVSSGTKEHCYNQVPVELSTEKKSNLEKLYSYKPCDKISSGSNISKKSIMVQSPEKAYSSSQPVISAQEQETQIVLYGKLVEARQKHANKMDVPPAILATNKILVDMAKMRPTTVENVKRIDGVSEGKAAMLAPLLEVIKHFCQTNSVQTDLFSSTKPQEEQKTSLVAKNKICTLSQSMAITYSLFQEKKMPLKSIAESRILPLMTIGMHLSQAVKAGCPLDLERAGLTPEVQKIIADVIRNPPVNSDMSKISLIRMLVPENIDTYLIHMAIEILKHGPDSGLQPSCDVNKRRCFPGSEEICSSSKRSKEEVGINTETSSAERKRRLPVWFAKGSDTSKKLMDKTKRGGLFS
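WRN at 20 nM final was preincubated with compound for 15 min at room temperature; reaction started with 100 nM forked duplex oligonucleotide carrying fluorophore and quencher plus 2 mM ATP (final). Unwinding followed kinetically by red fluorescence (ex 525/em 598 nm).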
PGK validate: validation of Trypanosoma brucei phosphoglycerate kinase inhibitors | shares compounds with Pol kappa inh-1 | Potency, µM (titrated, usually from 57.5 µM), without a hit: top-dose activity change, negative = inhibition, usual class: inhibitors | TbPGK coupled GAPDH assay, Kinase-Glo luminescence | 500 compounds, 79% hits; further: potency means the concentration at half of the fitted maximal effect; on the % scale 0 is the no-effect control and ±100 the full control effect; nearly all actives have a fitted effect of over 65% in size
Pol iota confirm: Human Pol iota inhibitor confirmatory assay | shares compounds with Pol kappa inh-1 | Pol iota primer extension, TAMRA/BHQ fluorescence | Potency, µM, hits mostly inhibitors | 1,500 compounds, 77% hits | AID 720496; further: potency means the concentration at half of the fitted maximal effect
GALK confirm: galactokinase (human) inhibition, confirmation; purified GALK, Kinase-Glo ATP depletion luminescence; 150 compounds, 70% hits; shares compounds with Pol eta inh-1; Potency, µM (titrated, usually from 115 µM), for inactives: at the top dose activity, negative = inhibition, hits mostly inhibitors
GALK redox cs: redox cycling activity in phenol red-HRP assay. shares compounds with Pol eta inh-1. Phenol red-HRP H2O2 redox cycling, absorbance 600 nm. Potency, µM (titrated, usually from 115 µM), inactives show at the top dose activity change, negative = H2O2 signal, usual class: inhibitors. 150 compounds, 40% hits. AID 2035
HEK293 viability: counter-screen for GALK inhibitors: HEK293 cell cytotoxicity | 170 compounds, 10% hits | Potency, µM (top dose mostly 46.1 µM), for inactives: top-dose activity change, negative = cytotoxicity, hits mostly inhibitors | HEK-293 viability, ATP luminescence (CellTiter-Glo), 24/48 h | shares compounds with Pol eta inh-1; further: potency means the concentration at half of the fitted maximal effect; on the % scale 0 is the no-effect control and ±100 the full control effect
Pol kappa inh-2: confirmation of human DNA polymerase kappa inhibitors. shares compounds with Pol eta inh-1. 920 compounds, 76% hits. Potency, µM, actives largely listed as inhibitors. purified Pol-kappa, fluorescent strand-displacement substrate. AID 720501; further: potency means the concentration at half of the fitted maximal effect
Pol eta inh-2: confirmation of human DNA polymerase eta inhibitors. shares compounds with Pol eta inh-1. 2,600 compounds, 64% hits. Potency, µM, actives largely listed as inhibitors. AID 720502. Pol eta primer extension, TAMRA/BHQ fluorescence, 10 min; further: potency means the concentration at half of the fitted maximal effect
* hit, by the source's call; [ ] = another dose, or the depositor's remark. Shown are actives, neighbours in structure and some others; about 2.4% of the full set was active somewhere. The call rests on the fitted dose curve; in most records, active means well fitted curve in the direction sought with a large enough effect; inconclusive means small, poorly fitted or top-dose-only effect, or another doubt; inactive means no such curve, though single readings can be large; an effect the other way counts as inactive or inconclusive.

How did O=[N+]([O-])c1ccc(Cl)c(S(=O)(=O)/N=C(/Sc2ccc(Br)cc2)c2ccccc2)c1 do in these assays?
Pol kappa inh-1: -13%; POLI inh: 19%; FEN1 inhibitor: -11%

Results for CC(C)[C@H](O)CC[C@@H](C)C1CC[C@H]2C3CC=C4C[C@@H](O)CC[C@]4(C)C3CC[C@]12C (stereo partly drawn) ?
Pol kappa inh-1: 3%[19.4 µM]

Results for C=C(C)C(=O)Nc1cccc(C2=NOC3(C2)C[C@@H](C(N)=O)N(C(=O)c2cc([N+](=O)[O-])cc([N+](=O)[O-])c2C)C3)c1 (stereo partly drawn) ?
Pol kappa inh-1: 50µM*; Pol eta inh-1: 13µM*; POLB inh: 20µM*; POLI inh: inconclusive; FEN1 inhibitor: 1%; WRN helicase inh: inconclusive; PGK validate: inconclusive; Pol iota confirm: inconclusive; Pol eta inh-2: 19*

How did Cc1ccccc1Cn1c(C)c(CNCc2ccccc2)c(C(=O)O)c1C do in these assays?
Pol kappa inh-1: -7%; Pol eta inh-1: -23%; POLB inh: 8%; POLI inh: 4%; FEN1 inhibitor: -9%

Results for COc1ccc(C(=O)N2CCC3(CCN(Cc4nccs4)CC3)CC2)cc1 ?
Pol kappa inh-1: -2%[60.1 µM]

What do the screens show for `COc1c(-c2ccc(O)c(O)c2)oc2cc(O)cc(O)c2c1=O`?
Pol kappa inh-1: 14µM*; Pol eta inh-1: 8.9µM*; POLB inh: 4.5µM*; POLI inh: inconclusive; FEN1 inhibitor: 25µM*; WRN helicase inh: 32µM*; Pol iota confirm: 42*; Pol eta inh-2: 24*

Results for Cc1[nH][nH]c(=O)c1C(c1ccc(-c2ccccc2C(=O)O)o1)c1c(C)[nH][nH]c1=O ?
Pol kappa inh-1: inconclusive; Pol eta inh-1: 11µM*; POLB inh: 10µM*; POLI inh: 10µM*; FEN1 inhibitor: 1%; WRN helicase inh: -19%[11.6 µM]; Pol iota confirm: 47*; GALK confirm: -11%; GALK redox cs: 6.7µM*; HEK293 viability: 6%; Pol eta inh-2: 27*

Results for CN(C)c1cc(Cl)c2nonc2c1N ?
Pol kappa inh-1: -23%; Pol eta inh-1: 79µM*; POLB inh: -26%; POLI inh: 10µM*; FEN1 inhibitor: inconclusive; WRN helicase inh: -2%[11.6 µM]; Pol iota confirm: 75*; GALK confirm: 21µM*; GALK redox cs: 12µM*; HEK293 viability: 19%; Pol eta inh-2: 76*

Results for NN=C1c2ccccc2C(=O)C1C(=O)C(c1ccccc1)c1ccccc1 (stereo not drawn) ?
Pol kappa inh-1: 22µM*; Pol eta inh-1: inconclusive; POLI inh: 40µM*; FEN1 inhibitor: inconclusive; WRN helicase inh: 50µM*; Pol iota confirm: 75*; Pol kappa inh-2: 17*; Pol eta inh-2: 85*

How did O=C(N/N=C/c1ccc(O)cc1O)C(=O)N/N=C/c1ccc(O)cc1O do in these assays?
Pol kappa inh-1: -14%; Pol eta inh-1: -18%; POLB inh: inconclusive; POLI inh: inconclusive; FEN1 inhibitor: -19%; WRN helicase inh: -8%[11.6 µM]; Pol iota confirm: 9.5*; Pol eta inh-2: 17*

What do the screens show for `O=C(O)c1cccc(NC(=S)N/N=C/c2ccccc2OCc2cccc(Br)c2)c1`?
Pol kappa inh-1: -11%; Pol eta inh-1: 20µM*; POLB inh: -19%; POLI inh: inconclusive; FEN1 inhibitor: 8%; WRN helicase inh: inconclusive; Pol iota confirm: inconclusive; Pol eta inh-2: 48*

Results for CCc1nnc(N/N=C/c2ccccc2Cl)n1N ?
Pol kappa inh-1: -21%; Pol eta inh-1: 4%; POLB inh: 14%; POLI inh: inconclusive; FEN1 inhibitor: inconclusive; WRN helicase inh: -7%

How did Cc1ccc2nc(-c3ccc(NC(=O)CSc4nc(N)cc(=O)[nH]4)cc3)sc2c1 do in these assays?
Pol kappa inh-1: -10%; Pol eta inh-1: -3%; POLB inh: -2%; POLI inh: -20%; FEN1 inhibitor: -4%; WRN helicase inh: 7%

What do the screens show for `Cc1cc(C)n2c(SCC(=O)N(CCC#N)c3ccc4c(c3)OCCO4)nnc2n1`?
Pol eta inh-1: 20µM*; WRN helicase inh: -7%[11.6 µM]; Pol iota confirm: 27*; Pol kappa inh-2: 17*; Pol eta inh-2: 48*

How did Cc1ccc(C)c(NC(=O)CN2CCSc3ccc(S(=O)(=O)N4CCCC4)cc32)c1 do in these assays?
Pol kappa inh-1: -10%[60.1 µM]; Pol eta inh-1: -8%; POLB inh: 0%; POLI inh: -2%; FEN1 inhibitor: -4%

How did O=c1cc(-c2ccccc2Cl)oc2cc(O)cc(O)c12 do in these assays?
Pol kappa inh-1: -5%; Pol eta inh-1: -10%; POLB inh: inconclusive; POLI inh: 5%; FEN1 inhibitor: -18%; WRN helicase inh: -7%
